This note sets out measurements from PubChem BioAssay (NCI).

About 83,000 compounds went through this panel and 20% of them were active in at least one assay; those are over-represented in the sample as a whole.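 Single-concentration screen, 48 h exposure, 96-well plates. Endpoint: percent growth. Below 10 = active.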 The source made the active and inactive calls.

The test system of this assay is HS 578T breast. Description: NCI-60 one-dose screen, 48 h (100 = growth as untreated, 0 = no growth, -100 = all killed). As to conditions: 10 µM unless noted.
For `COc1cc(Cn2c(SCCC(=O)Nc3ccc(F)cc3)nc3ccccc3c2=O)cc(OC)c1OC`, the growth was 86.2% (inactive).
For `COc1cc(Cn2c(SCC(=O)Nc3ccc(Cl)cc3)nc3ccccc3c2=O)cc(OC)c1OC`, the growth is 7.73% (active).
On to `Nc1c(C(=O)Nc2ccccc2)sc2nc3c(cc12)CCCCC3`, for which the growth was 14.5% (inactive).
In the case of `COC12CC(=O)C(C(C)=O)=C(O)C1(C)c1c(O)c(C)c(O)c(C(C)=O)c1O2` (stereo not drawn), the growth was 75.4% (inactive).
For `Oc1ccc(Cl)cc1-c1cc(-c2ccc(Cl)cc2)n[nH]1`, the growth is 81.5% (inactive).
On to `Clc1nc(-c2cccnc2)nc2sc3c(c12)CCCCCC3`, for which the growth is 109% (inactive).
The figure for `CC(=O)Nc1nc(C(=O)N2N=C(C)/C(=C/c3cccs3)C2=O)cs1` is 114% (inactive); for `O=C1Nc2ccc(Br)cc2C1=N/C=c1\[nH]c(=O)/c(=C/c2ccc(Cl)cc2)s1` it is 100% (inactive).
